Screening data (PubChem)
IL-1B inflam inh: inhibitors of inflammasome signaling (IL-1 beta secretion); THP-1 LPS/ATP IL-1B secretion, AlphaLISA, 16 h; hits give low values; activity change, % at 57.5 µM; hit rate 4.7% among 360,000; in the data active means activity change below about -50%; inconclusive means mostly about -30% to -49%
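THP-1 cells pretreated 1 hr with compounds (up to 57.5 uM final), then stimulated with LPS (250 ng/mL final) plus ATP (1.25 mM final); secreted IL-1B measured by AlphaLISA after 16 hr, decreased signal indicating inhibition.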
DT40 TDP1 no CPT: qHTS for Inhibitors of human tyrosyl-DNA phosphodiesterase 1 (TDP1): qHTS in cells in absence of CPT | DT40 Tdp1-/- hTDP1 cells, no CPT, ATP luminescence, 48 h | Potency, µM (titrated, usually from 46.2 µM), without a hit: at the top dose activity change, negative = growth inhibition, actives largely listed as inhibitors | hit rate 15% among 420,000; further: potency means the concentration at half of the fitted maximal effect; nearly all actives have a fitted effect of over 55% in size
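Chicken DT40 Tdp1-/- cells complemented with human TDP1, screened without camptothecin (DMSO vehicle only), 400 cells/well. Compounds pin-transferred, cells incubated at 37 °C for at least 48 hr. Growth read as ATP-dependent luminescence (CellTiter-Glo, 30 min at RT).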
DT40 TDP1 CPT: growth inhibition of DT40 Tdp1-/-;hTDP1 cells with camptothecin (screen for TDP1 inhibitors) | chicken DT40 Tdp1-/-;hTDP1 cells + 20 nM CPT, ATP luminescence, 48 h | Potency, µM (top dose mostly 46.2 µM), without a hit: at the top dose activity change, negative = growth inhibition, hits mostly inhibitors | hit rate 12% among 420,000 | AID 686979; further: potency means the concentration at half of the fitted maximal effect; nearly all actives have a fitted effect of over 55% in size
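Chicken DT40 Tdp1-/- cells stably complemented with human TDP1 were seeded at 400 cells/well in medium containing 20 nM camptothecin, exposed to pin-transferred compounds, and grown at 37 °C for at least 48 hr. Viability was read as ATP luminescence.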
RORgamma inh: ROR gamma (mouse) transcription inhibition | P51450 | Drosophila S2 Gal4-RORgamma UAS-luciferase reporter, 20 h | Potency, µM (highest dose often 53.6 µM), for inactives: at the highest dose activity change, negative = inhibition, actives largely listed as inhibitors | hit rate 5.4% among 310,000 | AID 2551; further: potency means the concentration at half of the fitted maximal effect; nearly all actives have a fitted effect of over 60% in size
Target sequence (P51450 whole entry, looked up, the tested form may be a part): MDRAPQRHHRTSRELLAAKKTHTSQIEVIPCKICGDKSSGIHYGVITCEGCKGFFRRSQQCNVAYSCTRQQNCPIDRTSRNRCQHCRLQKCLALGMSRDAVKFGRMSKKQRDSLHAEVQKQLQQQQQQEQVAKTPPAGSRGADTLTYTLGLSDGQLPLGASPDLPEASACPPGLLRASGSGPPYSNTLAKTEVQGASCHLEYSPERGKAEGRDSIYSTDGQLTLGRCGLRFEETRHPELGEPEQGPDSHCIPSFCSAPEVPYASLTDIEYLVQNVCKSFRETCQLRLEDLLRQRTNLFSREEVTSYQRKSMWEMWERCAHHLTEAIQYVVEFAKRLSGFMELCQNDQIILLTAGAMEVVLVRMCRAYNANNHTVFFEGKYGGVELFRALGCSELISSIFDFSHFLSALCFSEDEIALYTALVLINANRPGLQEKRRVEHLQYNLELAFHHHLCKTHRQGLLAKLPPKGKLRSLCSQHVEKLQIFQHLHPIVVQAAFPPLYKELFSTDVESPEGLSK
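ROR gamma transcriptional activity was tracked as Gal4-UAS luciferase output in stably transfected Drosophila Schneider cells, with compound added 1 hr before 700 uM copper sulfate induction and a 20 hr ambient-temperature incubation.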
LDHA block: LDHA (human) enzyme inhibition | P00338 | purified LDHA, NADH/diaphorase-resazurin fluorescence; hits give low values | activity change, % (values are at about 110 or 230 µM) | hit rate 0.15% among 480,000 | AID 1347041; in the data active means activity change below about -30%; inconclusive means mostly about -25% to -30%;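 further: plate controls were DMSO wells for no effect and wells without enzyme for full effect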
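Human LDH5 at 2 nM final in Tris HCl pH 7.4 with 0.06 mM NADH and 0.2 mM pyruvate, reacted 5 minutes at room temperature. Remaining NADH coupled via diaphorase/resazurin; resorufin fluorescence read at 0 and 20 minutes, normalized to enzyme-free and DMSO wells.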
Gal4-VP16 FLuc: inhibits Gal4-VP16 luciferase reporter, ROR gamma counter-screen; Drosophila S2 Gal4-VP16 UAS-luciferase, luminescence, 20 h; Potency, µM (doses to about 53.6 µM), for inactives: at the highest dose activity, negative = inhibition, hits mostly inhibitors; hit rate 3.5% among 310,000;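 further: Gal4-VP16 expression switched on by copper sulfate through the metallothionein promoter; potency means the concentration at half of the fitted maximal effect; nearly all actives have a fitted effect of over 50% in size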
An asterisk follows results filed as active; u = inconclusive; x = no result given; [ ] = another dose, or the depositor's remark. Sampled rows, rich in hits. Any-hit rate of the full collection: about 18%. Unless noted, the call rests on the fitted dose curve; in most records, active means well fitted curve in the direction sought with a large enough effect; inconclusive means small, poorly fitted or top-dose-only effect, or another doubt; inactive means no such curve, though single readings can be large; an effect the other way counts as inactive or inconclusive. Unless noted, on the % scale 0 is the no-effect control and ±100 the full control effect.

SMILES	IL-1B inflam inh	DT40 TDP1 no CPT	DT40 TDP1 CPT	RORgamma inh	LDHA block	Gal4-VP16 FLuc
Cc1ccc(C2CC(C(F)F)n3ncc(C(=O)Nc4c(C)nn(Cc5c(F)cccc5Cl)c4C)c3N2)cc1 (stereo not drawn)	-22	18µM*	u	10%	-5	2%
NS(=O)(=O)c1ccc(NC(=O)c2nc(S(=O)(=O)Cc3ccccc3F)ncc2Cl)cc1	x	7.1µM*	10µM*	x	3	x
Cc1cccc(Oc2c(C(F)(F)F)oc3cc(OC(=O)c4cncc(Br)c4)ccc3c2=O)c1	x	x	x	x	13	x
O=C(Nc1ccccc1-c1cn2c(CN3CCNCC3)csc2n1)c1cnc2ccccc2n1	x	5.6µM*	3.5µM*	x	0	x
Cc1ccc(C(=O)C(C)OC(=O)c2cccc(N(C)C)c2)cc1 (stereo not drawn)	x	x	x	x	4	x
O=C(Nc1ccc2c(c1)oc1ccccc12)C1CC1	43	9.2µM*	15µM*	3%	-9	-3%
CCN(C1CCCCC1)S(=O)(=O)c1cc(C)ccc1OC	2	18µM*	u	-13%	2	1%
